The supplement of paper PMC11417369
± gives the standard deviation of the averaged measurements. The full ranking holds about 25,000 sequences; the median of “ln(normalized median fluorescence intensity)” is about 8.9, and the highest 2% start at about 10. For the sample, the highest values were picked, then their nearest neighbours and some sequences at random.

system: PfAP2-LT AP2 domain (GST-tagged); assay: gcPBM binding intensity (ln(normalized median fluorescence intensity)); higher = stronger DNA binding
Procedure, shortened: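 In this array assay, P. falciparum DNA-binding domains with a GST tag, expressed in E. coli, were applied for 1 h to primer-extended double-stranded 36-bp intergenic genomic probes and negative controls on an Agilent 4 × 180k array. Bound protein was visualised with Alexa488 anti-GST antibody at 488 nm. Binding intensity is the highest Masliner-normalised natural-log median intensity across replicate spots of either probe orientation.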

| Sequence | gcPBM binding intensity (ln) |
| --- | --- |
| AGTATACATATATATACACACATATATATATATATA [CACACA_site300] | 9.83 ± 0.34 |
| TATAAATATACAAACACACATACAAACATATATATA [CACACA_site1120] | 9.24 ± 0.37 |
| ATACCTTCTTTTATGTTTAATTAATATACTTTTTAT [CACACA_negctrl_site1557] | 8.96 ± 0.55 |
| ATTCATATGAAACACACACACACACCCATAAAAAAA [CACACA_site3246] | 10.2 ± 0.2 |
| CACAGACACGGACACACACACACACCCAGACACATA [CACACA_site4357] | 10.1 ± 0.43 |
| AAAAAAAAAAAACACACACACACACCCACAAAATAT [CACACA_site1447] | 10.31 ± 0.028 |
| AGAAAAAAATAATGTACACACACATATATGTTTATA [CACACA_site7946] | 9.14 ± 0.36 |
| AAAAAAAAAAAACACACACACAAATACAAATACATA [CACACA_site415] | 9.99 ± 0.38 |
| GTATATATATATATATATATATATATATATATATAT [CACACA_negctrl_site609] | 9.63 ± 0.042 |
| CTTATGTTTTTTAAGTGTACATATTATACGTATTAT [XGTACX_site1176] | 9.02 ± 0.42 |
| AACAGACATACATACACACATACATACAGACATACA [CACACA_site1942] | 9.64 ± 0.45 |
| AATTAAAATACAAATGTATGCATGTCTCATATAGAA [TGCATGCA_site822] | 8.78 ± 0.43 |
| ATAAAAGATTTATACATACACACATATTATATTCAC [CACACA_site3714] | 9.02 ± 0.42 |
| AACACGCACAGACACACACACAAAAATGATTAAAAA [CACACA_site7195] | 9.71 ± 0.61 |
| CACTAAAATAGACACACACACACACGGATATAAATA [CACACA_site7873] | 10.3 ± 0.29 |
| AAAAAACAGACATACACACACACACCCATATATATA [CACACA_site3392] | 10.4 ± 0.21 |
| GTAAATTATATAACAAATAAAAATGTACATATATAT [CACACA_negctrl_site408] | 8.88 ± 0.46 |
| AAAGGTTTATCTGATACACACATAAGTGATCAGGTT [CACACA_site6233] | 8.83 ± 0.33 |
| CGCCCACAGATATATACACACATATATAAATAAATA [CACACA_site6877] | 9.04 ± 0.33 |
| ATATTTATATATATCATACACACTAATATGTATATT [CACACA_site3409] | 8.95 ± 0.42 |
| TTTGAGATAAAAGACTGTACTTAGAATGTATAAAAA [XGTACX_site203] | 8.48 ± 0.6 |
| AATTTATAAAAGAAGAGGACACATATAAATATAAAT [XGTACX_site59] | 8.78 ± 0.52 |
| ATAAAATACAGATAAACACACATATAAACACCCATA [CACACA_site5381] | 9.56 ± 0.32 |

| Sequence | gcPBM binding intensity (ln) |
| --- | --- |
| TATCATAAAATATGTAGTACGTATATATATAAAAAT [XGTACX_site5455] | 8.97 ± 0.41 |
| TTCTATTTTAATATCTGTACATAATAAAGATCCATT [XGTACX_site1142] | 8.46 ± 0.49 |
| TGGAACCTTTAAAATACACACCCAAATCCTTTGAAA [CACACA_site7671] | 8.69 ± 0.35 |
| CACCCATAGAAACACACACACGCATAAAAAAAAAAA [CACACA_site1513] | 9.56 ± 0.37 |
| CACACCCACAGACACACACACACATATATAATATAT [CACACA_site594] | 10.2 ± 0.54 |
| TTTTTGTAATATTATGATGTCATATATATATATATA [XGTACX_negctrl_site618] | 9.035 ± 0.078 |
| AACTTTTAGAAGAACACACACATATAGATTATGACC [CACACA_site6256] | 9.24 ± 0.33 |
| TTTATATTGATATATACACACATATACATCCTATTT [CACACA_site7442] | 9.11 ± 0.42 |
| CAAGGAACCAGACACACACACATAAATGTATATATA [CACACA_site752] | 9.62 ± 0.47 |
| TACACAAGCGGACACACACACATATATATATATATA [CACACA_site4832] | 10.415 ± 0.0071 |
| CATACATAGAAACACACACACACACCCACCCACAAA [CACACA_site494] | 10.19 ± 0.028 |
| TATATATTAAAATAATCACACACATCAATTAATGGT [CACACA_site8331] | 9.09 ± 0.42 |
| CAAAAAAACAAACACACACACACACCGATATATATA [CACACA_site9218] | 10.1 ± 0.23 |
| ATAGGTGAATACTAATATAAATTCAAGAGGGAAAAG [CACACA_negctrl_site720] | 8.9 ± 0.55 |
| ATAAAATGAACAAACACACACACATATATTTATATA [CACACA_site7181] | 9.84 ± 0.16 |
| TAAATAAAAAAACACACACACATATATATATATATA [CACACA_site2269] | 10.2 ± 0.36 |
| AAAACAAACAGACACACACACATATTTATATTTATA [CACACA_site7681] | 9.79 ± 0.4 |
| ATACAACAAAAATAAGCACACACAAATATACATACA [CACACA_site9201] | 9.7 ± 0.4 |
| ATATGCTATTTACTAGTGCAAAATATTTAAAATATG [GTGCAC_site9517] | 8.61 ± 0.36 |
| TACACCCATGGACACACACACACGCATAAAAAAAAA [CACACA_site4933] | 9.85 ± 0.58 |
| GTAATTATTAATAAAACATGCGTATAAAATTTTCTC [TGCATGCA_site50] | 8.62 ± 0.46 |
| AAAAAATGCGACATGTGTACACATATATATATATAT [XGTACX_site1679] | 9.81 ± 0.3 |
| TATGATACATAATATACATGCATACACAACATTCAG [TGCATGCA_site487] | 8.94 ± 0.37 |

| Sequence | gcPBM binding intensity (ln) |
| --- | --- |
| CATATACACCAACACACACACACACCCACAAAAAAA [CACACA_site496] | 10.1 ± 0.27 |
| TACGGACATACTAACGGACACACGTAAGAAAAAAAA [CACACA_site602] | 9.03 ± 0.56 |
| ATATATATAAAACACACACACAAAAAAAATAAAGAC [CACACA_site117] | 10.1 ± 0.28 |
| TACACCCAGAAATGCACACACATATATATATATATA [CACACA_site5289] | 10.26 ± 0.071 |
| CTTCATAAAAATTGCACACATATAATAATGTACATA [CACACA_site2212] | 8.96 ± 0.36 |
| CAAAAAAAATTATACACACACACACCCATATATATA [CACACA_site1044] | 10.04 ± 0.099 |
| AGACAGCGCACAAACACACAAACACCCACCCACATA [CACACA_site451] | 10.1 ± 0.16 |
| AAAAAAAACACGCGCACACACACACCCACAGACACA [CACACA_site5253] | 10.2 ± 0.14 |
| TATTAAGAAGAAAATTCACACATTTGTACCTCTCTT [CACACA_site4822] | 8.86 ± 0.47 |
| AAAAAAATATATAAATGTACATATTGTTTAATTAAT [XGTACX_site3794] | 8.7 ± 0.45 |
| TAAATTTATGGACACACACACATATATATATATATA [CACACA_site4620] | 9.955 ± 0.021 |
| CACCCACACCAACACACACACATATATAATATATAT [CACACA_site595] | 9.88 ± 0.33 |
| CACTAAAAGAAACACACACACACACCCATATATATA [CACACA_site4151] | 10.2 ± 0.23 |
| ATATATATATATATATGTACATATACACATGTGTGC [XGTACX_site168] | 10.14 ± 0.099 |
| TAAACATACATATACACACACACACCCACACCCACA [CACACA_site492] | 10.3 ± 0.18 |
| TCATATGTGAAACACACACACACACCCAAAAAAACA [CACACA_site3247] | 10.06 ± 0.028 |
| GTGGAACGTATATTTTCACACACTCTCAAAAGTACA [CACACA_site8722] | 8.93 ± 0.47 |
| AATCTGATTTGTATATGTACACAAATATTTTTATTT [XGTACX_site5295] | 8.99 ± 0.53 |
| GAGAAAAATAAATACACACACATAAATAAATACATA [CACACA_site5102] | 9.74 ± 0.42 |
| TATATCTCATAGTATACACACACACCCACCCACATA [CACACA_site8513] | 9.9 ± 0.23 |
| ATGTTCTTTAAAACCACACACCCCCCAACCCCCCTC [CACACA_site2373] | 10.1 ± 0.13 |
| ATATACAATACAAAAACACACACAAAAAAAGAAAAG [CACACA_site8668] | 9.59 ± 0.4 |
| GAACCTTTAAAATACACACCCAAATCCTTTGAAATA [CACACA_site3630] | 8.88 ± 0.42 |

| Sequence | gcPBM binding intensity (ln) |
| --- | --- |
| TGCCCTTTGGTTATAACACACATGCACACGTAAATA [CACACA_site7750] | 9.4 ± 0.23 |
| TCGTAAACATATTGAAAAATATAAAAAGGGGTAATA [CACACA_negctrl_site619] | 8.71 ± 0.56 |
| TATATAATTATAAGAACACACATATATATATATATA [CACACA_site2472] | 9.6 ± 0.16 |
| AAAAACAACACAGATAAATTAACACACACACACATA [XGTACX_negctrl_site588] | 10.1 ± 0.12 |
| AAAGAAAAAAAAAAAAAAAAAAAAAAAATTATACAT [CACACA_negctrl_site7] | 8.45 ± 0.64 |
| TATATATATAAACACACACACACATATATATATATT [CACACA_site8814] | 9.84 ± 0.014 |
| ATGGGACATATATATACACACATATATATATATATA [CACACA_site1202] | 9.96 ± 0.24 |
| TATGCACCCAGACACACACACACAACTAAAAAATAA [CACACA_site2567] | 9.8 ± 0.35 |
| TAAATACATTTATGTACACACACATAGATGTATATT [CACACA_site5618] | 9.22 ± 0.36 |
| AAGCTTTCATAAAGATGTACTTTTTAAAAATAATCT [XGTACX_site5725] | 8.28 ± 0.3 |
| GTTAATATTTTTGGGGGTACTTAAAAAAAAAAAAAA [XGTACX_site1477] | 8.525 ± 0.021 |
| TGGTTACTGTCATTAGTTATTTCTTGTTGACAATTA [CACACA_negctrl_site416] | 8.79 ± 0.41 |
| CACAAGAAAGTTCACACACACACATATATATATATA [CACACA_site6009] | 9.93 ± 0.62 |
| TATACATATATATACACACACACATATATATATATA [CACACA_site1299] | 9.9 ± 0.42 |
| TATTTATATTTATATACACACATACATATTTATATT [CACACA_site6535] | 9.1 ± 0.4 |
| CACAGACACGGACACACACACACACCCATATATATA [CACACA_site4354] | 10.1 ± 0.32 |
| ACCTTTTGGATTATATGTACATATATATATATATAT [XGTACX_site2687] | 9.61 ± 0.26 |
| AATATAAATAAAAACACACACACACCGATATATATA [CACACA_site5283] | 10.2 ± 0.11 |
| TATTTTTTTAATAACTGTACTTTTTTGTCAAATGGA [XGTACX_site4179] | 8.32 ± 0.49 |
| TCATAGTATAAACACACACACACACCCATATATATA [CACACA_site8512] | 10.1 ± 0.31 |
| ATATGTTCTACAAAAAAGATGTCGATTTATTTTCTT [CACACA_negctrl_site1179] | 8.56 ± 0.49 |
| TTATATATACCATAATGTACTCTATTATATAAAAAA [XGTACX_site7464] | 8.41 ± 0.4 |
